Our source for the composite z-score values is PubChem BioAssay.

Sequence of Torsin-1A-interacting protein 1 (Homo sapiens) (Q5JTV8 whole entry, looked up): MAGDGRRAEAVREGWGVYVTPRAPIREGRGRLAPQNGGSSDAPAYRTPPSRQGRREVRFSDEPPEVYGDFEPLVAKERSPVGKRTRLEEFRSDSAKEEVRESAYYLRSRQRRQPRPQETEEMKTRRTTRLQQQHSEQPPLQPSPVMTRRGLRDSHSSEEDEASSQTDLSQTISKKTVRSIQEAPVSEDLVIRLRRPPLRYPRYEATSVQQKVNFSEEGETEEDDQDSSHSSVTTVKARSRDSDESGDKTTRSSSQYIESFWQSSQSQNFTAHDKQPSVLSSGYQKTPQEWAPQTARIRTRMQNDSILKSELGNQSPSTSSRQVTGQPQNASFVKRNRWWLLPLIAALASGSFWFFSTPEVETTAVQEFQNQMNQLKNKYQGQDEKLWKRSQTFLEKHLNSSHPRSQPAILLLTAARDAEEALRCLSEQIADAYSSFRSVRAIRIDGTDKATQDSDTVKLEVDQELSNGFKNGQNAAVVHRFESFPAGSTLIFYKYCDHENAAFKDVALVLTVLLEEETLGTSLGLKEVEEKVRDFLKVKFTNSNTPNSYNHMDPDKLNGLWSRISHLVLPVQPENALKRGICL

The first experiment concerns the target Torsin-1A-interacting protein 1 (Homo sapiens) (UniProt Q5JTV8). As to the kind of experiment: compound microarray binding of lysate hLAP1 – cell lysate, small-molecule microarray, COS7 lysate, 635/667 nm fluorescence, primary screen (AID 1116). Conditions: 635 nm fluorescence, higher = more signal.
`CC(C)C(=C=CC[C@H](O)c1ccccc1OCCO)C[C@H](O)c1cc(Cl)cc(Cl)c1O` registered a composite z-score of 0.962.
`COc1ccc(C(=O)Nc2ccc3c(c2)[C@@]2(O[C@H](CCO)[C@@H]([Si](C)(C)c4ccc(OC)cc4)[C@@H]2C)C(=O)N3Cc2ccccc2)cc1` registered a composite z-score of 0.518.
The same measure, in the same setting: next, `CC(C)(C)OC(=O)CC[C@@]1(C(=O)NCCN2CCOCC2)N=C(c2ccc(OCCCO)cc2)O[C@@H]1c1ccccc1CN=[N+]=[N-]`: 0.462; `CC(C)C(CO)N1C(=O)[C@@H]2C3C(=O)OCCC/C=C\[C@H]3OC23C=CCN(Cc2ccccc2)C(=O)[C@@H]13` (stereo partly drawn): 1.14.
For `COC(=O)C(CC#Cc1ccc2c(c1)[C@]1(C(=O)N2)[C@H](C(=O)N2CCc3cc(OC)c(OC)cc3C2)[C@H]2C(=O)O[C@H](c3ccccc3)[C@H](c3ccccc3)N2[C@@H]1c1ccccc1OCCO)C(=O)OC`, the composite z-score was 1.59.
In turn, `CC(C)=CCCC=C(C)C(O)C1C=CC2C(=O)N(c3ccccc3)C(=O)C2N1Nc1ccc(C#N)cc1` (stereo not drawn) displayed a composite z-score of 0.217.
For the compound `C=CCC(OC(C)=O)[C@@H]1[C@@H](N(Cc2cccc3ccccc23)C(=O)Cc2ccc(OC)cc2)c2cc(OCCCO)ccc2N1C(=O)Cc1ccc2ccccc2c1` (stereo partly drawn), the composite z-score was -0.0234.
On the same count and under the same terms, as for `CN1C(=O)C2C=CC(C(O)c3ccc(-c4ccccc4)s3)N(NC(=O)OC(C)(C)C)C2C1=O` (stereo not drawn), the figure is 1.52.
In turn, `COC(=O)[C@@]1(Cc2ccccc2)N=C(c2ccc(OCCCO)cc2)O[C@H]1c1ccccc1CN=[N+]=[N-]` came in with a composite z-score of 0.757.
On to `COc1ccc([Si](C)(C)[C@H]2[C@H](CC(=O)N3Cc4ccccc4C[C@H]3CO)O[C@@]3(C(=O)N(C)c4ccccc43)[C@@H]2C)cc1`, for which the composite z-score is 0.712.
As for `C=CCC(OC(C)=O)[C@@H]1[C@@H](N(Cc2cc3ccccc3o2)C(=O)c2cccc3ccccc23)c2cc(OCCCO)ccc2N1C(=O)c1ccc2ccccc2n1` (stereo partly drawn), the composite z-score is 0.615.
Compound `CCOC(=O)C[C@H]1[C@H](OC(=O)c2ccccc2-c2ccccc2)[C@@H](NC(=O)C2CCCCC2)c2cc(OCCCO)ccc2N1C(=O)c1ccc2ccccc2n1` showed a composite z-score of -0.0006.
For the compound `O=C1C2C=CC(C(O)C3CCCCC3)N(n3cnnc3)C2C(=O)N1Cc1ccccc1` (stereo not drawn), the composite z-score was found to be 0.598.
In the case of `C=CCOC(=O)[C@@H]1[C@H]2C(=O)O[C@H](c3ccccc3)[C@H](c3ccccc3)N2[C@H](c2ccc(OCCOC(=O)[C@H]3C[C@H]4C(=O)N[C@@H](CCCCN(C)C)C(=O)N4[C@H]3c3ccc(O)cc3)cc2)[C@@]12C(=O)Nc1ccc(I)cc12`, the composite z-score came out at 1.31.
The compound `O=C1C[C@]2(c3ccc([N+](=O)[O-])cc3)C(=O)N(C3CC3)c3cc(CO)ccc3[C@H]2N1C1CCCCC1` gave a composite z-score of -0.0456.
The compound `CN(C)CCCNC(=O)[C@@]1(Cc2ccccc2I)c2ccccc2C(=O)N(C2CCCCC2)[C@H]1c1ccc(CO)cc1` had a composite z-score of 1.02.
For the compound `C=CCC(OC(C)=O)[C@@H]1[C@@H](N(Cc2cccc3ccccc23)C(=O)c2ccc(-c3ccccc3)cc2)c2cc(OCCCO)ccc2N1C(=O)Cc1ccc2ccccc2c1` (stereo partly drawn), the composite z-score was determined as 0.438.
For `COc1cc(C(O)C2C=CC3C(=O)N(c4ccccc4)C(=O)C3N2Nc2ccccc2F)cc(OC)c1OC` (stereo not drawn), the composite z-score was 0.512.
Compound `C=CCN1C(=O)[C@@]2(O[C@@H](CCn3cc([C@H](O)c4ccccc4)nn3)[C@H]([Si](C)(C)c3ccc(OC)cc3)[C@H]2C)c2cc(N3C(=O)c4cccc5cccc3c45)ccc21` returned a composite z-score of -0.236.
Turning to `COC(=O)[C@H](Cc1ccc(O)cc1)N[C@@H](/C=C/C1CC1)[C@H](O)Cc1ccccc1`, the composite z-score turned out to be 0.108.
Take `COc1ccc([Si](C)(C)[C@@H]2[C@@H](CC(=O)N3CCC[C@H]3CO)O[C@]3(C(=O)N(Cc4cccc(N5CCCCC5=O)c4)c4ccccc43)[C@H]2C)cc1`: the composite z-score is 0.191.
On to `O=C1C[C@@](C(=O)O)(c2ccc([N+](=O)[O-])cc2)[C@@H](c2ccc(CO)cc2)N1C1CCCCC1`, for which the composite z-score was 0.493.
On to `CCOC(=O)c1cn(C[C@H](Cc2ccccc2)NC(=O)N[C@H](CO)CCc2oc(C(C)=O)c(C(=O)OC)c2C(=O)OC)nn1`, for which the composite z-score was 0.866.
Turning to `NCCCCCCNC(=O)[C@@H]1C[C@@H]2C(=O)N3CCC[C@H]3C(=O)N2[C@@H]1c1cccc(OCCO)c1`, the composite z-score was 0.572.
Consider `COCCOC(=O)N1C(=O)[C@@]2(c3cc(C#CCCO)ccc31)[C@H](C(N)=O)[C@H]1C(=O)O[C@H](c3ccccc3)[C@H](c3ccccc3)N1[C@@H]2c1ccccc1OCCO`, for which the composite z-score was 1.08.

A further experiment deals with Alpha-bungarotoxin (Bungarus multicinctus) (UniProt P60615). Put plainly: compounds binding labelled alpha-BTX control protein – biochemical, small-molecule microarray, Alexa647 label, 635/667 nm fluorescence, artefact control for SMM control protein annotation, profiling panel (AID 1117). The note with it: alpha-BTX-A647 binding fluorescence, higher = more signal.
Sequence of Alpha-bungarotoxin (Bungarus multicinctus) (P60615 whole entry, looked up): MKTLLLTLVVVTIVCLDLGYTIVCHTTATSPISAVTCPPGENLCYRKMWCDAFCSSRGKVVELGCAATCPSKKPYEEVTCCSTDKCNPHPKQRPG
`CC(C)(C)N1CC=CC23O[C@@H]4/C=C\CCCOC(=O)C4[C@H]2C(=O)N(CCCO)[C@@H]3C1=O` (stereo partly drawn): the composite z-score is -1.62.
The same measure, in the same setting: as for `Cc1ccc(S[C@]2(C(=O)NCCCN(C)C)CC(=O)N(C3Cc4ccccc4C3)[C@@H]2c2ccc(CO)cc2I)cc1`, the figure is 0.651; as for `CCOc1cc(C(O)C2C=CC3C(=O)N(c4ccccc4)C(=O)C3N2Nc2ccccc2F)ccc1O` (stereo not drawn), 0.762.
For `Cc1ccc(F)cc1S(=O)(=O)N[C@H]1CCN(Cc2ccc(OC(C)C)cc2)C1`, the composite z-score was -0.494.
As to `COC(=O)C(CC#Cc1ccc2c(c1)[C@]1(C(=O)N2)[C@H](c2ccc(OCCO)cc2)N2[C@H](c3ccccc3)[C@H](c3ccccc3)OC(=O)[C@H]2[C@@H]1C(=O)N1CCCCCCC1)C(=O)OC`, the composite z-score was determined as 2.62.
With `[N-]=[N+]=Nc1ccccc1C[C@]1(C(=O)N2CCOCC2)N=C(c2ccc(OCCCO)cc2)O[C@H]1c1ccccc1N=[N+]=[N-]`, the composite z-score was 1.84.
The same measure, in the same setting: as for `O=C(NC1CC1)[C@@H]1c2ccccc2C(=O)N(Cc2ccc(OC(F)(F)F)cc2)[C@H]1c1ccc(CO)cc1`, the figure is -0.258; as for `CN(C)CCCC[C@@H]1NC(=O)[C@H]2C[C@@H](C(=O)O)[C@@H](c3ccc(O)cc3)N2C1=O`, 3.2; as for `CO[C@H]1O[C@H](CO)[C@@H](OC(=O)Nc2ccccc2)[C@H](OC(=O)Nc2ccccc2)[C@H]1OC(=O)Nc1ccccc1`, 1.05.
In turn, `[N-]=[N+]=NCc1ccccc1[C@@H]1OC(c2ccc(OCCCO)cc2)=N[C@]1(Cc1ccccc1N=[N+]=[N-])C(=O)O` showed a composite z-score of 1.55.
On the same count and under the same terms, as for `CC(C)=CCCC(C)=CC(O)C1C=CC2C(=O)NC(=O)C2N1Nc1ccc(Cl)cc1Cl` (stereo not drawn), the figure is 0.451; as for `CC(C)C(=C=CC[C@H](O)c1ccccc1OCCO)C[C@H](O)c1cc(Cl)cc(Cl)c1O`, 0.919.
`COc1ccc(C(=O)Nc2ccc3c(c2)[C@@]2(O[C@H](CCO)[C@@H]([Si](C)(C)c4ccc(OC)cc4)[C@@H]2C)C(=O)N3Cc2ccccc2)cc1`: the composite z-score turned out to be 0.399.
In the case of `CC(C)(C)OC(=O)CC[C@@]1(C(=O)NCCN2CCOCC2)N=C(c2ccc(OCCCO)cc2)O[C@@H]1c1ccccc1CN=[N+]=[N-]`, the composite z-score turned out to be 0.519.
In the case of `CC(C)C(CO)N1C(=O)[C@@H]2C3C(=O)OCCC/C=C\[C@H]3OC23C=CCN(Cc2ccccc2)C(=O)[C@@H]13` (stereo partly drawn), the composite z-score was -1.68.
Compound `COC(=O)C(CC#Cc1ccc2c(c1)[C@]1(C(=O)N2)[C@H](C(=O)N2CCc3cc(OC)c(OC)cc3C2)[C@H]2C(=O)O[C@H](c3ccccc3)[C@H](c3ccccc3)N2[C@@H]1c1ccccc1OCCO)C(=O)OC` displayed a composite z-score of 2.65.
In turn, `CC(C)=CCCC=C(C)C(O)C1C=CC2C(=O)N(c3ccccc3)C(=O)C2N1Nc1ccc(C#N)cc1` (stereo not drawn) returned a composite z-score of 0.82.
`C=CCC(OC(C)=O)[C@@H]1[C@@H](N(Cc2cccc3ccccc23)C(=O)Cc2ccc(OC)cc2)c2cc(OCCCO)ccc2N1C(=O)Cc1ccc2ccccc2c1` (stereo partly drawn) had a composite z-score of 0.14.
The same measure, in the same setting: next, `CN1C(=O)C2C=CC(C(O)c3ccc(-c4ccccc4)s3)N(NC(=O)OC(C)(C)C)C2C1=O` (stereo not drawn): 1.62; `COC(=O)[C@@]1(Cc2ccccc2)N=C(c2ccc(OCCCO)cc2)O[C@H]1c1ccccc1CN=[N+]=[N-]`: 0.537.
With `COc1ccc([Si](C)(C)[C@H]2[C@H](CC(=O)N3Cc4ccccc4C[C@H]3CO)O[C@@]3(C(=O)N(C)c4ccccc43)[C@@H]2C)cc1`, the composite z-score was determined as 2.48.
`C=CCC(OC(C)=O)[C@@H]1[C@@H](N(Cc2cc3ccccc3o2)C(=O)c2cccc3ccccc23)c2cc(OCCCO)ccc2N1C(=O)c1ccc2ccccc2n1` (stereo partly drawn) gave a composite z-score of 0.0884.
`CCOC(=O)C[C@H]1[C@H](OC(=O)c2ccccc2-c2ccccc2)[C@@H](NC(=O)C2CCCCC2)c2cc(OCCCO)ccc2N1C(=O)c1ccc2ccccc2n1`: the composite z-score came out at 0.026.
Same read-out and setting: next, `O=C1C2C=CC(C(O)C3CCCCC3)N(n3cnnc3)C2C(=O)N1Cc1ccccc1` (stereo not drawn): 0.496.
`C=CCOC(=O)[C@@H]1[C@H]2C(=O)O[C@H](c3ccccc3)[C@H](c3ccccc3)N2[C@H](c2ccc(OCCOC(=O)[C@H]3C[C@H]4C(=O)N[C@@H](CCCCN(C)C)C(=O)N4[C@H]3c3ccc(O)cc3)cc2)[C@@]12C(=O)Nc1ccc(I)cc12`: the composite z-score came to 1.51.
The compound `O=C1C[C@]2(c3ccc([N+](=O)[O-])cc3)C(=O)N(C3CC3)c3cc(CO)ccc3[C@H]2N1C1CCCCC1` displayed a composite z-score of 0.637.
Regarding `CN(C)CCCNC(=O)[C@@]1(Cc2ccccc2I)c2ccccc2C(=O)N(C2CCCCC2)[C@H]1c1ccc(CO)cc1`, the composite z-score worked out at 2.57.
Regarding `C=CCC(OC(C)=O)[C@@H]1[C@@H](N(Cc2cccc3ccccc23)C(=O)c2ccc(-c3ccccc3)cc2)c2cc(OCCCO)ccc2N1C(=O)Cc1ccc2ccccc2c1` (stereo partly drawn), the composite z-score is 0.106.
`COc1cc(C(O)C2C=CC3C(=O)N(c4ccccc4)C(=O)C3N2Nc2ccccc2F)cc(OC)c1OC` (stereo not drawn) had a composite z-score of 0.983.
Turning to `C=CCN1C(=O)[C@@]2(O[C@@H](CCn3cc([C@H](O)c4ccccc4)nn3)[C@H]([Si](C)(C)c3ccc(OC)cc3)[C@H]2C)c2cc(N3C(=O)c4cccc5cccc3c45)ccc21`, the composite z-score was -0.0541.
On the same count and under the same terms, next, `COC(=O)[C@H](Cc1ccc(O)cc1)N[C@@H](/C=C/C1CC1)[C@H](O)Cc1ccccc1`: -0.22.
Same read-out and setting: next, `COc1ccc([Si](C)(C)[C@@H]2[C@@H](CC(=O)N3CCC[C@H]3CO)O[C@]3(C(=O)N(Cc4cccc(N5CCCCC5=O)c4)c4ccccc43)[C@H]2C)cc1`: 1.22.
Still for that read-out and setting: next, `O=C1C[C@@](C(=O)O)(c2ccc([N+](=O)[O-])cc2)[C@@H](c2ccc(CO)cc2)N1C1CCCCC1`: 1.07.
